The whole screen tested about 100,000 compounds, of which about 770 (0.77%) were called active. What follows is part of a selection rich in actives, with near analogues and random picks from the rest. Values without a mark were called inactive. Rule as the data show it: active = inhibition above about 50%; inactive = the rest.

In this test the target is Gag-Pol polyprotein (Human immunodeficiency virus type 1 group M subtype B (isolate HXB2)) (UniProt P04585). Nature of the test: RNase H inhibition, HIV 1 Gag Pol polyprotein, FRET biochemical assay, screening (AID 372). The conditions noted are these: HIV-1 RT RNase H, FRET RNA/DNA substrate fluorescence; at 10 µM; active compounds read high.
In the case of `O=C(COc1cccc(Cl)c1)N=Nc1c(O)[nH]c(=O)[nH]c1=O`, the inhibition (usually the change of the read-out against control, counted positive when it falls) was 10%.

As for `CCCCCCOC(=O)C1=C(C)NC(=O)NC1c1ccc(Br)cc1` (stereo unspecified), the inhibition is 53% (active).

`COc1cc(/C=C2/SC(N)=NC2=O)ccc1OCc1ccccc1[N+](=O)[O-]`: the inhibition is 39%.

On to `O=C(NC(=S)Nc1cc(Cl)c(Cl)cc1Cl)c1ccc(F)cc1`, for which the inhibition is 13%.

Consider `COc1ccc(C)cc1NC(=O)C(=O)NCc1ccccc1`, for which the inhibition is 59% (active).

For the compound `O=C(Nc1ccc(S(=O)(=O)N2CCCCCC2)cc1)c1cccc([N+](=O)[O-])c1`, the inhibition was 9%.

On to `CCOC(=O)C1=C(C)N=c2s/c(=C\c3ccc(-c4cccc([N+](=O)[O-])c4)o3)c(=O)n2C1c1ccc(C)cc1` (stereo unspecified), for which the inhibition was 19%.

For the compound `CS(=O)(=O)N(CC(=O)NCCSCc1ccccc1Cl)c1ccc(Br)cc1`, the inhibition is 50% (active).

As to `COc1ccc(C(=O)Nc2cccc(-c3nc4cc(C)ccc4o3)c2)cc1[N+](=O)[O-]`, the inhibition is 1%.

On to `O=C(N/N=C/c1cc([N+](=O)[O-])ccc1Cl)c1ccc(O)c(O)c1`, for which the inhibition is 63% (active).

Take `O=C(/C=C/c1ccc(-c2ccc(Cl)cc2Cl)o1)c1ccccc1`: the inhibition is 13%.

With `CCOC(=O)c1c(NC(=S)NC(=O)c2ccccc2)sc2c1CC(C(C)C)OC2` (stereo unspecified), the inhibition was 12%.

On to `COc1ccc(C(=O)Nc2ccc(NC(=O)c3ccco3)c(OC)c2)cc1Cl`, for which the inhibition was 1%.

With `CCOc1cc(/C=N/n2cnnc2)cc(Cl)c1OCCOc1cc(C)ccc1C(C)C`, the inhibition was 10%.

Take `O=C(Nc1cccnc1)c1cccc(Cl)c1Cl`: the inhibition is 5%.

As for `COc1ccccc1CNC(=O)c1cccc(C)c1`, the inhibition is 2%.

As to `Cc1cc(C)nc(SCC(=O)c2ccc(O)c(O)c2)n1`, the inhibition is 74% (active).

For `Cc1cc(N2Cc3ccccc3C2)ccc1/C=C1\C(=O)NC(=O)N(Cc2ccco2)C1=O`, the inhibition was 42%.

Regarding `O=C(/C=C/c1ccc2c(c1)OCO2)Nc1ccccn1`, the inhibition is 6%.

Take `O=C(NNc1ccc(F)cc1)C(O)(c1ccccc1)c1ccccc1`: the inhibition was 2%.

As to `CCOC(=O)COc1ccc(C=O)cc1OCC`, the inhibition was 0%.

Consider `NC1=NC(=O)/C(=C/c2ccc(OS(=O)(=O)c3ccc4ccccc4c3)cc2)S1`, for which the inhibition was 20%.

On to `O=C(O)c1ccccc1C(=O)Nc1ncc(S(=O)(=O)c2ccc([N+](=O)[O-])cc2)s1`, for which the inhibition is 10%.

With `Cc1sc(NC(=O)C2CCCCC2)c(C(N)=O)c1C`, the inhibition is 7%.

Take `COc1ccc(N2C(=O)/C(=C/c3cccn3-c3ccccc3)C(=O)NC2=S)cc1`: the inhibition is 54% (active).

For `COc1ccc(/C=C2\SC(=S)NC2=O)cc1C`, the inhibition is 65% (active).

`Cc1ccc(S(=O)(=O)N/N=C/c2ccc(C(=O)O)cc2)cc1`: the inhibition is 0%.

Turning to `O=C(Nc1ccc(O)cc1)Nc1ccc(Cl)cc1`, the inhibition was 17%.

In the case of `O=C(N/N=C/c1ccc(F)cc1)c1ccc(Cl)c(Cl)c1`, the inhibition was 4%.

Turning to `CCOc1ccc(N(CC(=O)Nc2ccc(C)c(C)c2)S(C)(=O)=O)cc1`, the inhibition is 4%.

For `O=c1oc2cc(OCc3c(F)cccc3Cl)ccc2cc1-c1ccccn1`, the inhibition is 8%.

`Cc1ccc(C(=O)O)cc1NC(=O)C1CC=CCC1C(=O)O` (stereo unspecified): the inhibition is 10%.

As to `Cc1ccc(C(=O)Nc2ccccc2)cc1[N+](=O)[O-]`, the inhibition was 7%.

As to `Cc1ccc(NC(=O)C(C)SCc2ccccc2)c(C)c1` (stereo unspecified), the inhibition was 13%.

Turning to `COc1ccc(N(CC(=O)Nc2cccc(OC)c2)S(=O)(=O)c2ccc(C)cc2)cc1`, the inhibition is 16%.

As to `NNC(=O)COc1ccccc1-c1ccccc1`, the inhibition was 14%.

For the compound `Cc1c(N2C(=O)S/C(=C\c3cccc([N+](=O)[O-])c3)C2=O)c(=O)n(-c2ccccc2)n1C`, the inhibition was 59% (active).

For `O=C1NC(=Nc2ccc(O)cc2)S/C1=C/C(Cl)=C/c1ccc([N+](=O)[O-])cc1`, the inhibition was 0%.

With `O=C(Nc1ccc([N+](=O)[O-])cc1Cl)c1cccnc1`, the inhibition was 5%.

With `COc1ccc(C(=O)NC(=S)Nc2cc(-c3nc4ccccc4[nH]3)ccc2C)cc1[N+](=O)[O-]`, the inhibition is 18%.

As to `Cc1ccc2oc(-c3ccc(C)c(NC(=O)COc4ccccc4C)c3)nc2c1`, the inhibition was 44%.

Regarding `COc1ccc(CN(CCC(c2ccccc2OC)C2CCOC(C)(C)C2)C(C)=O)cc1` (stereo unspecified), the inhibition was 17%.

`O=C1NC(=O)N(c2cccc3ccccc23)C(=O)/C1=C/c1ccc(O)c(O)c1`: the inhibition is 22%.

Turning to `COc1ccc(-c2csc(/C(C#N)=C\Nc3cccc(Cl)c3Cl)n2)cc1OC`, the inhibition was 51% (active).

As for `COC(=O)c1ccc(COc2ccc3c(c2)oc(=O)c2ccccc23)cc1`, the inhibition was 48%.

`Cc1ccc(C(=O)COC(=O)c2cccc(N3C(=O)C4C5C=CC(C6CC56)C4C3=O)c2)cc1` (stereo unspecified): the inhibition was 9%.

Turning to `Cc1ccc(N=Cc2ccc(OC3CSC3)cc2)cc1C`, the inhibition is 8%.

As for `COc1ccccc1OCCOc1ccc(C=NNC(=S)Nc2ccccc2)cc1OC`, the inhibition is 5%.

For `O=C(O)c1cccc(N2C(=O)c3cccnc3C2=O)c1`, the inhibition was 0%.

`N/C(Cc1ccc([N+](=O)[O-])cc1)=N\OC(=O)c1ccc([N+](=O)[O-])cc1`: the inhibition was 6%.

In the case of `COc1ccc(S(=O)(=O)N(Cc2ccccc2)c2ccccc2C(=O)NC(C)c2ccccc2)cc1` (stereo unspecified), the inhibition was 26%.

In the case of `O=C(CSc1nnnn1-c1ccccc1)Nc1ccc(C(=O)O)cc1`, the inhibition was 0%.

In the case of `COc1cc(/C=C2/C(=O)NC(=O)N(Cc3ccco3)C2=O)ccc1OCC(N)=O`, the inhibition is 0%.

As for `CCOc1ccc(N2C(=O)NC(=O)/C(=C/c3cccc4ccccc34)C2=O)cc1`, the inhibition is 73% (active).

On to `CC12c3ccccc3C(C)(c3ccccc31)C1C(=O)NC(=O)C12` (stereo unspecified), for which the inhibition is 3%.

Consider `Cc1ccc2nc(-c3ccc(NC(=O)CCc4ccccc4)cc3)sc2c1`, for which the inhibition was 5%.

`Cc1ccccc1-c1nc2cc(NC(=O)Cc3ccc(Cl)cc3)ccc2o1`: the inhibition was 30%.

In the case of `O=C(Nc1ccc(N2CCOCC2)c(Cl)c1)c1cc([N+](=O)[O-])ccc1Cl`, the inhibition was 24%.

For `O=C(C[n+]1cccc(NC(=O)c2ccccc2)c1)c1ccc2c(c1)Cc1ccccc1-2`, the inhibition was 24%.

Regarding `CCOc1cc(C=C2C(=O)NC(=O)NC2=O)ccc1OS(=O)(=O)c1ccc(C)cc1`, the inhibition is 17%.

For `O=[N+]([O-])c1ccc2nc3c([nH]c4ccccc43)c(N3CCOCC3)c2c1`, the inhibition was 6%.

Regarding `COc1cc(OC)c(NC(=O)C(Cl)(Cl)Cl)cc1Cl`, the inhibition is 2%.

As for `COc1cc(N/C=C(/C#N)c2nc(-c3ccc(OC)c(OC)c3)cs2)c(OC)cc1Cl`, the inhibition was 48%.

Regarding `CS(=O)(=O)N(CC(O)Cn1c2ccccc2c2ccccc21)c1ccc(Br)cc1` (stereo unspecified), the inhibition is 1%.

In the case of `Cc1cccc(-c2nc(-c3cccnc3)no2)c1`, the inhibition was 27%.

For `COc1ccc(-c2nnc(N)s2)cc1`, the inhibition was 7%.

For `O=C(O)c1c[nH]c2ccc(Br)cc2c1=O`, the inhibition is 13%.

Take `Cc1cc(C)cc(OCCOc2ccc([N+](=O)[O-])cc2/C=C2\SC(=S)NC2=O)c1`: the inhibition was 38%.

As for `COC(=O)C1=C(C(=O)OC)SC(=C2C(=S)C(C)(C)N(C(=O)/C=C/c3ccc(OC)c(OC)c3)c3ccc(C)cc32)S1`, the inhibition was 40%.

In the case of `CCCCOc1ccc(C(=O)N2CCCc3ccccc32)cc1`, the inhibition is 13%.

As for `O=C(Nc1ccc2oc(-c3ccc(F)cc3)nc2c1)c1cc(Br)ccc1Cl`, the inhibition is 2%.

For the compound `COc1ccc(C(=O)N2CCN(C(c3ccccc3)c3ccccc3)CC2)cc1OC`, the inhibition was 13%.

Regarding `O=C(/C=C/c1cccs1)Nc1ncc(Cc2ccccc2Cl)s1`, the inhibition was 4%.

With `O=C(Nc1ccc(-c2nc3ccccc3[nH]2)cc1)c1ccc(Cl)c(Cl)c1`, the inhibition is 59% (active).

Take `Cc1sc(NS(=O)(=O)c2ccc([N+](=O)[O-])cc2)nc1-c1ccc(Br)cc1`: the inhibition is 12%.

Take `COc1ccc(C(=O)Nc2ccc(/C=C/C(=O)c3ccccc3)cc2)cc1`: the inhibition is 8%.

Turning to `Cc1cc(C)c2oc(-c3ccc(NC(=O)c4cccnc4)cc3O)nc2c1`, the inhibition was 52% (active).

As to `O=C(c1cccc(Br)c1)N1N=C(c2ccc(F)cc2)CC1(O)C(F)(F)F` (stereo unspecified), the inhibition was 22%.

As to `O=C1C=CC(=NS(=O)(=O)c2ccccc2)C=C1`, the inhibition was 56% (active).

As to `Oc1[nH]c2ccc(Br)cc2c1N=Nc1ccc2ccccc2n1`, the inhibition was 52% (active).

Take `O=[N+]([O-])c1ccc(C2Nc3ccc(I)cc3C3C=CCC32)cc1` (stereo unspecified): the inhibition was 25%.

Take `CCN(CC)c1ccc(N2C(=O)/C(=C\c3ccc(C)o3)SC2=S)cc1`: the inhibition is 3%.

Consider `O=C(/C=C/c1ccccc1)NC(=S)Nc1ccc(Br)cn1`, for which the inhibition was 21%.

Regarding `Cc1ccc(C(C)C)c(OCC(=O)Nc2cccc(Cl)c2C)c1`, the inhibition was 15%.

Take `Cc1cc(OCc2nc(-c3ccc(Cl)cc3Cl)no2)ccc1Br`: the inhibition was 7%.

Turning to `Cc1ccc2oc(-c3cc(NC(=O)c4ccc(I)cc4)ccc3O)nc2c1`, the inhibition was 10%.

As for `O=C(Nc1ccccn1)c1ccc2c(c1)C(=O)N(c1cccc3c(N4C(=O)c5ccc(C(=O)Nc6ccccn6)cc5C4=O)cccc13)C2=O`, the inhibition was 2%.

`O=C(Nc1ccc(Cl)cc1Cl)c1ccc(-c2ccccc2)cc1`: the inhibition was 0%.

Turning to `Cc1cc(/C=C2/SC(=S)NC2=O)c(C)n1-c1ccc(Cl)cc1`, the inhibition was 2%.

With `O=C1NC(=S)S/C1=C/c1ccc(O)c(Br)c1`, the inhibition is 3%.

For `Cc1c(Cc2ccccc2)c(=O)oc2c(C)c(OS(C)(=O)=O)ccc12`, the inhibition is 0%.

For `CC(=O)c1c(C)nc(-c2ccc(Cl)cc2)nc1NC(=O)c1ccccc1`, the inhibition was 59% (active).

Regarding `CCc1c(C)sc(NC(=O)C2CC3CCC2C3)c1C#N` (stereo unspecified), the inhibition is 21%.

For the compound `CCN(CC)c1ccc(Nc2nc(-c3sc(N)nc3C)cs2)cc1`, the inhibition was 28%.

Turning to `Cc1ccc2oc(-c3cccc(NC(=O)Cc4ccc(Cl)cc4)c3)nc2c1`, the inhibition is 42%.

As for `COc1cc(N2Cc3ccccc3C2)ccc1/C=C1\C(=O)NC(=O)N(Cc2ccco2)C1=O`, the inhibition was 51% (active).

(Values after PubChem BioAssay AID372 (MTDP, 2006).)
